# NS1 inh – inhibitors of influenza NS1 protein function | actives 0.4% (n = 270,000) | Potency, µM (doses to about 46.1 µM), for the others: top-dose activity, positive = more growth; further: potency means the concentration at half of the fitted maximal effect; actives are rising curves; nearly all actives have a fitted effect of over 50% in size
#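 Growth recovery, yeast-based: influenza A NS1 expressed in S. cerevisiae causes slow growth, and suppressors are detected by OD600. The parent strain without NS1 is used as positive control.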
# CHX counter – affects cycloheximide protein synthesis inhibition readout, counter-screen; cell reporter, cycloheximide protein synthesis inhibition counterscreen; max response, %; actives 12% (n = 300,000); in the data active means max response mostly above about 13%, no sharp cut-off; inactive means mostly below about 14%; further: read at 38.3 µM for the half of the compounds with a filed dose; 0% is about no effect
# Shiga inhibitor – Shiga toxin inhibition. Vero cells, Shiga toxin protein synthesis inhibition reporter. inhibition, % at 38.7 µM. actives 9.2% (n = 290,000). AID 2315; in the data active means inhibition mostly above about 28%, no sharp cut-off; inactive means mostly below about 43%; further: 0% is about no effect
# SARS PLP yeast – blocks SARS-CoV papain-like protease in a yeast assay | actives 0.19% (n = 330,000) | Potency, µM (titrated, usually from 32.9 µM), for inactives: top-dose activity, positive = growth rescue, most hits filed as activators | S. cerevisiae expressing SARS-CoV PLpro, growth rescue; further: potency means the concentration at half of the fitted maximal effect; 0% is about no effect; nearly all actives have a fitted effect of over 55% in size
# The depositor's hits bear a star; ? = inconclusive; nt = no result shown; + = active, no number. A selection: hits, their analogues and other compounds. The true share with any hit is near 12%. Unless noted, the call rests on the fitted dose curve.
SMILES,NS1 inh,CHX counter,Shiga inhibitor,SARS PLP yeast
O=C(C1CC(c2ccc(F)cc2)=NO1)N1CCc2ccccc2C1 (stereo unspecified),-3%,21,33,1%
O=S(=O)(Nc1ccc(-c2nc3cccnc3s2)cc1)c1ccc(Cl)s1,9%,33*,16*,-11%
COc1ccc(NCC(=O)Nc2cccc(C(F)(F)F)c2)cc1S(=O)(=O)N1CCOCC1,nt,nt,nt,0%
O=C(Nc1ccc(Cl)cc1)Nc1ccc(S(=O)(=O)Nc2ncccn2)cc1,nt,-4,-7,-7%
O=C(NCCc1ccc(Cl)cc1)c1ccc2c(c1)OCO2,2%,43*,83*,14%
CCCn1cnc2cc(NC(=O)c3cccs3)ccc21,nt,29*,51,1%
CCOC(=O)N1CCN(C(=O)C2CCN(Cc3cccc(OCc4ccccc4)c3)CC2)CC1,-5%,-2,-8,-12%
CSc1nc(N)nc(SCC(=O)C(C)(C)C)c1C#N,-9%,22,22,0%
CCCCn1c(O)c(C(C)=NCCc2c[nH]c3ccccc23)c(=O)[nH]c1=O,-7%,2,-3,0%
COc1ccc(CC(=O)N/N=C(\C)CC(=O)Nc2ccc(N(C)C)cc2)cc1,3%,-2,15,-4%
Cc1ccc(C(CC(=O)c2ccc(Cl)cc2)C(=O)O)cc1 (stereo unspecified),nt,0,2,0%
COC(=O)CSc1ncccc1-c1nc2ccccc2[nH]1,-3%,24*,+,-5%
O=C(COC(=O)c1cccnc1Cl)c1ccc(F)cc1,4%,22*,97*,0%
O=C1NC(=Nc2cccc(Cl)c2)SC1Cc1cccc(Cl)c1Cl (stereo unspecified),23%,-7,-6,0%
Cc1ccc2nc(-c3ccc(NC(=O)C(C)N4C(=O)c5ccccc5C4=O)cc3)sc2c1 (stereo unspecified),9%,93*,51*,6%
O=C(c1ccc2c(c1)OCO2)N1CCN(c2ccccc2)CC1,?,8,44,9%
O=C(Nc1ccc(NC(=O)C23CC4CC(CC(C4)C2)C3)cn1)c1ccco1,-10%,48*,69*,-6%
CC(C)(C)/C(O)=C/c1nc2cc(Cl)ccc2oc1=O,-56%,-2,25,-3%
Cn1c(CNc2nc3ccccc3n2C)nc2ccccc21,1%,68*,77*,-1%
CCC(=O)Nc1ccc2c(c1)nc1n2CCN(CCOC)C1,7%,-3,-25,1%
Nc1nc2ccccc2n1/N=C/c1ccc(-c2ccccc2)o1,-101%,25*,72*,6%
NS(=O)(=O)c1ccc(CCNc2ccnc3cc(Cl)ccc23)cc1,30%,32*,-13,-1%
COc1ccc(/C=N/N2CCN(Cc3ccc(C)cc3)CC2)cc1Br,-13%,-4,nt,-6%
[O-]/C(=C(\C(=S)Nc1ccccc1F)[n+]1ccccc1)c1ccc(-c2ccccc2)cc1,0%,18*,94,-2%
Cc1ccc(OCCCOc2cccc3cccnc23)cc1C,-77%,17*,24,-19%
SMILES,NS1 inh,CHX counter,Shiga inhibitor,SARS PLP yeast
COc1cccc(-c2nnc(N(C)C(=O)C3CCOC3)s2)c1 (stereo unspecified),-18%,29*,58*,8%
CC(C)(C)CC(=O)Nc1nnc(C(F)(F)F)s1,-5%,-4,18,-6%
COc1ccc(OCc2cc(C(=O)NC(C)c3csc(C)n3)no2)c(Cl)c1 (stereo unspecified),-21%,63*,62*,-5%
CCc1nc(CN2CCN(c3cc(C(F)(F)F)ccn3)CC2)c(C)[nH]1,1%,2,31,-6%
O=C(Nc1ccccc1)C1=C[C@@H](C2CCCCC2)C[C@@H](OCCCCO)O1,0%,74*,172*,-1%
CCN(Cc1ccncc1)C(=O)Cc1cccs1,11%,-3,12,-1%
CCC(=O)Nc1cccc(-c2cc3ccccc3oc2=O)c1,-34%,61*,83*,-1%
CC1(C)COC(c2ccc(F)c([N+](=O)[O-])c2)=N1,9%,1,-7,18%
O=C(O)c1cccc(NC(=S)NC(=O)c2ccc(-c3ccc(Cl)cc3)o2)c1,nt,21,100*,1%
Cc1ccc(C(=O)Nc2ccccc2C(=O)NC(C(=O)O)C(C)C)cc1 (stereo unspecified),2%,21,48*,-2%
CC(=O)Nc1ccc2c(c1)OCCOCCOc1cc(NC(C)=O)ccc1OCCOCCOCCO2,5%,-2,-13,-9%
Cc1ccc(-c2nsc3c(N4CCC(C(N)=O)CC4)ncnc23)cc1,-2%,33*,52*,1%
NNc1nc2c(Cl)c(Cl)ccc2s1,-5%,25*,30*,-87%
COC(=O)CSc1nc(C)cc(N2CCOCC2)n1,nt,27,53*,3%

# Screens as filed in PubChem.
